# Results reported in the supplement of paper PMC11417369.
# ± gives the standard deviation of the averaged measurements. In all, about 25,000 sequences were measured (“ln(normalized median fluorescence intensity)”: median about 8.6, highest 2% from about 10 on). Shown is part of a subset that was picked to be rich in the highest values.
# Test system: PfAP2-EXP AP2 domain (GST-tagged)
# Assay: gcPBM binding intensity (ln(normalized median fluorescence intensity)); higher = stronger DNA binding
# How it was run: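 Plasmodium falciparum DNA-binding domains carrying a GST tag were expressed in E. coli and applied for 1 h, at about 25 μg on average, to an Agilent 4 × 180k array. The array held primer-extended double-stranded 36-bp intergenic genomic probes together with negative controls, and binding took place in 1× PBS with 1% milk, 0.2 mg/ml BSA, 0.5% salmon testes DNA and 0.03% Triton X-100. An Alexa488 anti-GST antibody detected bound protein, and the array was scanned at 488 nm. Binding intensity is taken as the highest Masliner-normalised natural-log median intensity across replicate spots of either probe orientation.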
row,Sequence,gcPBM binding intensity (ln)
1,ACAACATATGTTATCACACACATATAAATATAAATA [CACACA_site7038],8.41 ± 0.54
2,TTATAAGATTTATGTACACACATATACTCACCTCTA [CACACA_site729],8.51 ± 0.25
3,TAAATAAAATACAAATGTACATAAATAATAAATATA [XGTACX_site1813],8.76 ± 0.41
4,TGTTAATTTCATTTTCTACACACCTATCCTTTTTTT [CACACA_site8157],8.88 ± 0.47
5,CAAAAATAATAGAATACATGCAAAAATAAATGTATA [TGCATGCA_site196],9 ± 0.071
6,GCAAATATGTTGATATGTACATATATATATATATAT [XGTACX_site445],10.2 ± 0.45
7,TCTTTATTATTCGCCACACACATATATATATATATA [CACACA_site3077],10.2 ± 0.43
8,AAAAAAGATAATTATGCACACACACCCACCCACCCA [CACACA_site8825],9.57 ± 0.41
9,CATTAAAAAGAAAGTTCACACACATATATATGACGG [CACACA_site8836],8.84 ± 0.57
10,TTTTGATATAAAAAAAGTACATTAATAATATTAATT [XGTACX_site4248],8.29 ± 0.37
11,AATAAATGGAATGTCACACATATATATATATATATA [CACACA_site4869],10.2 ± 0.37
12,TTTTGTTGCTCTTTTTTTTTTTTTTTTAACTGTATG [CACACA_negctrl_site1072],8.57 ± 0.43
13,ATTTTGTTATGAAACACACACATATAAATATAAATA [CACACA_site7679],8.51 ± 0.3
14,ATTAAAATATAAGTCACACATATATATATATATATA [CACACA_site6145],10.2 ± 0.33
15,AAGACAATATATGCAGTGCATATACATACATATATA,8.65 ± 0.25
16,TAGCTCGTTCGGAGCACACACATATATATATATATA [CACACA_site1948],10.3 ± 0.28
17,TTTTAAACAGGACACACACACATATATATATATATA [CACACA_site4664],10.1 ± 0.42
18,GTTTGGTGGTGTTTTGGTACGTACGGGGGTGTATGT [XGTACX_site1211],9.66 ± 0.2
19,ATAAAAAAATCAGACACACACACGTAAACACATACA [CACACA_site5529],8.76 ± 0.57
20,ATAATATATAATATAGTGCATTATTTATTAATTAAT [GTGCAC_site9852],8.56 ± 0.085
21,ATATTCAATATATTATGTACACATATATGAGGATAT [XGTACX_site7019],8.65 ± 0.41
22,TTTAAAAAGTTATGAAGTACATATATATATATATAT [XGTACX_site2188],10.2 ± 0.29
23,AAATTATAATATAATACACACATAAAAAAAAAATCA [CACACA_site3634],8.6 ± 0.43
24,TATTGTTATGTCGTTATTAACTTTCTTTAATTAATT [CACACA_negctrl_site174],8.95 ± 0.29
25,TATACATTTATGTACACACACATATAGGTATATTTA [CACACA_site7408],8.47 ± 0.099

row,Sequence,gcPBM binding intensity (ln)
1,TATATATACATATACACACATACGTACATACATATA [CACACA_site3585],8.75 ± 0.31
2,CTTTGTAGTTGGTCCACACACATATCTGGAAGAATA [CACACA_site4834],8.54 ± 0.39
3,AATGTGCTCGCTATTACACACTCATTGGGATAAACT [CACACA_site7043],8.56 ± 0.4
4,ATATATATATATACATGTACATATATACATTATATT [XGTACX_site936],9.99 ± 0.45
5,TAAAAATTACTATATGAACACACATGATTAGATATA [CACACA_site9012],8.43 ± 0.49
6,TTTTAAATATGCCATACACACTACTATATAATAAAT [CACACA_site5119],8.58 ± 0.34
7,GTGAAATTATATTTTTGTACATATATTATATATTAT [XGTACX_site3387],8.52 ± 0.32
8,GGACAAGTTTTTTACATAAATAAAAAAAATAAAAAA [XGTACX_negctrl_site125],8.44 ± 0.42
9,GTTATATGTTATATATATATATATATATATATATAT [TGCATGCA_negctrl_site428],10.2 ± 0.65
10,TAATCATTTTTAAATTGTACAATTTATATAATAAGT [XGTACX_site6081],8.5 ± 0.26
11,TATTAATTATATTTATGTACATAATCATATTATTAT [XGTACX_site7938],8.55 ± 0.35
12,ATATATATATGTTACTGTACTAATTTATATGTTAAT [XGTACX_site3341],9.665 ± 0.064
13,AAATAATATATGAATGCACACAGTAAAAATTAAAGA [CACACA_site2252],8.94 ± 0.35
14,GTTACATACAGATACACACACATATATATATATATA [CACACA_site4652],10.2 ± 0.15
15,AATGATTTTAAATGAACATAATTTATATTCATAACA [GTGCAC_negctrl_site256],8.04 ± 0.42
16,TAAACATAATAATATACACACATATATTGATATATA [CACACA_site2144],8.18 ± 0.43
17,ATATATATATATATATGTACACATATACGCTTTTTC [XGTACX_site3838],10.3 ± 0.28
18,ACAATTGAAGAAATACGTACATAAAGAAAAACTAGT [XGTACX_site820],9.16 ± 0.51
19,TACCATTATTTTAAGTGTACATACTAATTTATATAT [XGTACX_site6548],8.61 ± 0.28
20,TATATATAATTATAAGAACACACATATATATATATA [CACACA_site8786],10.2 ± 0.18
21,TATATATATATAATAGTGCATAAATAAATATATAAA,9.65 ± 0.057
22,TTTTTATATTCCCCCAGTACATATATAATAGTAGTA [XGTACX_site7927],10 ± 0.3
23,TAAAAAGGAAAACACACACACACATATATATATATA [CACACA_site3588],10.2 ± 0.16
24,CTTAAAAAAAAAAAATGTACACATAAAAAAAATACA [XGTACX_site6700],8.52 ± 0.35
25,AATTTTAATTATATCACACATAATATATACCAAAAA [CACACA_site6011],8.51 ± 0.38

row,Sequence,gcPBM binding intensity (ln)
1,CATACATACATACATACATGCATACATACATACATA [TGCATGCA_site218],9.3 ± 0.26
2,AAAAAATGGATGATCACACACTTCATAAAAATTGCA [CACACA_site5256],8.46 ± 0.49
3,ATGGACAAGTTAAACGCACACAAATATATACAGACA [CACACA_site1652],9.15 ± 0.73
4,AAAAGGAACGGACACACACACATATATATATATATA [CACACA_site5894],10.2 ± 0.49
5,AGTAGTCTGGAGAAGAGTACACAGTATCTGGTAGCT [XGTACX_site2042],8.48 ± 0.47
6,GTATATATATATATATATATATATTTTTATTTATTT [CACACA_negctrl_site589],8.65 ± 0.18
7,AAAAAAAAAAAAAGTACACACATACATATAAATATA [CACACA_site8533],8.48 ± 0.4
8,CTTTTTTTTTTATGCACACACAATTATACATTCCTT [CACACA_site3877],9.08 ± 0.37
9,TTACTACTATATTATACACACATATATTTATTTATA [CACACA_site7274],8.7 ± 0.4
10,CATATGTATTTATTCACACATATATATATATATATA [CACACA_site4207],10.2 ± 0.4
11,TTTAATATGAATTTATGTACATATATATATATATAT [XGTACX_site6337],10.2 ± 0.35
12,TAGATACATACACGCACACACATATATAAATAAATA [CACACA_site6157],8.69 ± 0.49
13,AGTTTCCATATGAGGTGTACATATATAATTTATTAT [XGTACX_site2369],8.72 ± 0.4
14,TGGTATATAAAACACACACACATATGTATTTATATA [CACACA_site4665],8.54 ± 0.38
15,AAGAATATTATAAACACACACTTTATAAAGAATTAT [CACACA_site4241],8.51 ± 0.52
16,TTACGATCATCAATATGTACATATATATATATATAT [XGTACX_site4301],10.2 ± 0.3
17,ATTTTTTTTGTAAAAGTGCATATATATATATATATA,10.4 ± 0.35
18,CACAAACACCCAAACACACACACACCGACATACATA [CACACA_site4410],8.41 ± 0.54
19,AACAAGAAAAAAAAAAAAAAAAAAAAAAAATATTTT [XGTACX_negctrl_site428],8.13 ± 0.3
20,TATACACCCGGACACACACACATATATATATATATA [CACACA_site5030],10.1 ± 0.54
21,TTGTTTCCTTAATATTCACACACATATATATAATAT [CACACA_site8553],8.89 ± 0.48
22,ATATATTTATTATTAGGTACACATATATATATATAT [XGTACX_site5045],10.2 ± 0.54
23,CGCAAAACAATGATACGTACATATATATATATATAT [XGTACX_site5883],10.3 ± 0.33
24,GTAAATACACATATGTGTACATATATATATATATAT [XGTACX_site3696],10.2 ± 0.35
25,TTTATATTTATATAAATATAATATATATGAATTATA [XGTACX_negctrl_site466],8.19 ± 0.51

row,Sequence,gcPBM binding intensity (ln)
1,AAGTTGGAAAGGTTATGTACTTATTTTTTAAAATAA [XGTACX_site204],8.27 ± 0.45
2,TGCAAAAAAAAAAAAAAAAAATATATGGAAATATAT [GTGCAC_negctrl_site257],8.54 ± 0.19
3,TTTATAATTTATATCACACATATATCTGTAATAAAT [CACACA_site5048],8.24 ± 0.44
4,CATACACCCATACATACACACATACATATATATATA [CACACA_site8591],9.895 ± 0.064
5,ATATATATATATATATGTACATACATACATAGAACT [XGTACX_site2214],10.4 ± 0.3
6,TGTAATCTGGAGAAAAGTACACAGTATCTGGTAGCT [XGTACX_site2039],8.53 ± 0.34
7,GAAATGTGATAATATACACACACGCATATATATATA [CACACA_site4332],9.86 ± 0.3
8,ATGGAATAATCACGTACACACAAGAAAAAAAAAAAT [CACACA_site527],8.8 ± 0.56
9,CAAACAAATATATGTTGTACTTATTATATATACATA [XGTACX_site2998],8.38 ± 0.33
10,TAAAATATAATAAAATGTACACGCATGCAATAGAAT [XGTACX_site7434],9.99 ± 0.47
11,TGCATACTTTTGTAAGTGCATAAAATCGTACCATGC,8.71 ± 0.11
12,AAAAAAAACGGACACACACACATAAATATATATAAA [CACACA_site4260],9.02 ± 0.4
13,TATATTATGACCACCACACACCTATACACATAACAT [CACACA_site7199],8.88 ± 0.43
14,AACATATATATAATATGTACATAATATATATAAATG [XGTACX_site1161],8.52 ± 0.3
15,TATATATATATATATTGTACTTATGTTTATATTCAT [XGTACX_site6258],10.1 ± 0.2
16,TTACATACAATTGGTGTGCACATATATATATATATA,10.3 ± 0.33
17,AAAAAAAAAATATACACACACACATACACATAAATA [CACACA_site3808],8.79 ± 0.53
18,CATAAACTTTTTAACACACACTTATATATATATATA [CACACA_site4747],10.3 ± 0.23
19,AATATATGTTAAAATGGTACACAATTATTATATATT [XGTACX_site6407],8.46 ± 0.4
20,GTCTATTCAAAAAAGTGTACGGACATATAAACATAC [XGTACX_site6516],9.04 ± 0.28
21,TAAAAGAAATATACATGTACATAAATATATATATAT [XGTACX_site1276],9.86 ± 0.2
22,TATATGTAAATGGACACACACATATATATATATATA [CACACA_site3659],10.1 ± 0.36
23,TATACATATTTCTATTGTACATAAACTAAATCTTCA [XGTACX_site28],8.27 ± 0.49
24,AAAACAAACAGACACACACACATATATATATATATA [CACACA_site3655],10.3 ± 0.21
25,AAAGTTGTTACGAACATACACACGAACATACTCACG [CACACA_site604],8.7 ± 0.69
